Most compounds without a hit are left out; they make up all but 27% or so of the library.
CYP2C19 act – cytochrome P450 2C19 (human) activation | P33261 | recombinant CYP2C19, luciferin-H EGE luminescence; stronger effect = higher value; 0 = fully inhibited enzyme, 1 = untreated enzyme | activation factor at 5 µM | 96,000 tested, under 10 active | AID 1025;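 active = activation factor of at least 2 at 5 µM in the primary screen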;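 also: 0 = wells with 2.5 mM tranylcypromine and 1 = vehicle-only wells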
sEH activator – soluble epoxide hydrolase (human) activation. P34913. purified human sEH enzymatic activity, activator screen. activation, % at 2 µM. actives 0.04% (n = 91,000). AID 717; in the data active = activation above about 37%
Target sequence (P34913 whole entry, looked up): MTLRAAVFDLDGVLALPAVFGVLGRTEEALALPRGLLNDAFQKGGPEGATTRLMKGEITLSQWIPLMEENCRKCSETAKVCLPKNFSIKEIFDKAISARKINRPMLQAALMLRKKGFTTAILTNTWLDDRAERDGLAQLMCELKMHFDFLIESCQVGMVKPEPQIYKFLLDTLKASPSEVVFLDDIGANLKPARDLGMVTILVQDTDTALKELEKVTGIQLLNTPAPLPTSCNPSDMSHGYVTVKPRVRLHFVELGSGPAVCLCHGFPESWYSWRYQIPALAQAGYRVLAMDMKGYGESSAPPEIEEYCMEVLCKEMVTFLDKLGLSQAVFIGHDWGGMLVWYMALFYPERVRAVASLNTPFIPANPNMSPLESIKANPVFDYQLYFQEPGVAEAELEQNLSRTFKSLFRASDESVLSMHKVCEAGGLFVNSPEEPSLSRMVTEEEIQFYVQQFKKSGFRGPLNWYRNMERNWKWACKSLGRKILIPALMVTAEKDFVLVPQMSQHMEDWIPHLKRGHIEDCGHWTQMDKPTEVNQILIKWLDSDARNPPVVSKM
CYP2C9 act – CYP2C9 (human) activation; AID 1024; recombinant CYP2C9, luciferin-H conversion, luminescence; stronger effect = higher value; factor 1 = untreated enzyme, 0 = blocked; activation factor at 5 µM; P11712; actives 1.4% (n = 96,000);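 active = activation factor of 2 or more for CYP2C9 at a 5 µM dose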;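 also: 0 = sulfaphenazole-blocked wells and 1 = vehicle-only wells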
CYP2C19 inhib – human CYP2C19 inhibition. P33261. CYP2C19 Supersomes, luciferin-H EGE luminescence, 30 min. inhibition, % at 5 µM. actives 21% (n = 96,000). AID 778;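 active = CYP2C19 inhibition above a set limit at 5 µM in the primary screen, cut at about 50% in these data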;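 also: plate controls were negative control wells for no effect and 2.5 mM tranylcypromine positive control for full effect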
sEH inhibitor – blocks human soluble epoxide hydrolase activity; P34913; recombinant human sEH enzymatic activity assay; inhibition, % at 2 µM; actives 0.34% (n = 91,000); AID 707; in the data active = inhibition above about 80%
CYP2C9 inhib – human CYP2C9 inhibition; actives 20% (n = 96,000); P11712; CYP2C9 Supersomes, luciferin-H conversion, luminescence; inhibition, % at 5 µM;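 active = blocking of liver enzyme CYP2C9 beyond about 50% at 5 µM, limit read from the data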
* marks the source's active call; other numbers are inactive results.

For CC(C)c1c(O)nc(SCc2ccccc2)[nH]c1=O the results were CYP2C19 act 0.9, CYP2C9 act 0.5, CYP2C19 inhib 5.1 and CYP2C9 inhib 52.3*.
Screening O=C(CS(=O)(=O)c1cn(Cc2ccc(Cl)cc2)c2ccccc12)N1CCCC1 returned CYP2C19 act 0.2, sEH activator 7.8, CYP2C9 act 0.3, CYP2C19 inhib 76.5*, sEH inhibitor -7.1 and CYP2C9 inhib 70.2*.
`CNC(=O)CN(C1CCCCC1)S(=O)(=O)c1ccc(OC)c(Cl)c1` gave CYP2C19 act 0.8, sEH activator -3.6, CYP2C9 act 0.8, CYP2C19 inhib 16.3, sEH inhibitor 6.2 and CYP2C9 inhib 24.0.
CCC1(C)Cc2ccccc2-c2nc3n(c(=O)c21)CC(C(=O)O)S3 (stereo unspecified) was read as CYP2C19 act 1, sEH activator 6.8, CYP2C9 act 0.3, CYP2C19 inhib -0.8, sEH inhibitor -6.3 and CYP2C9 inhib 68.9*.
Screening CCC(c1nnnn1C(C)(C)C)N(CCOC)Cc1cc2cccc(C)c2n2nnnc12 (stereo unspecified) returned CYP2C19 act 1, sEH activator 0.1, CYP2C9 act 1, CYP2C19 inhib -2.0, sEH inhibitor 1.2 and CYP2C9 inhib 2.5.
For COc1cc(-c2cn(S(=O)(=O)c3cccc4nsnc34)nc2N)cc(OC)c1OC the results were CYP2C19 act 0, sEH activator -1.3, CYP2C9 act 0.1, CYP2C19 inhib 95.6*, sEH inhibitor 3.5 and CYP2C9 inhib 87.6*.
`Cc1cc(Nc2ccc(Cl)cc2)n(-c2cccc(Cl)c2)n1` gave CYP2C19 act 0, sEH activator -1.4, CYP2C9 act 0, CYP2C19 inhib 98.7*, sEH inhibitor 1.2 and CYP2C9 inhib 98.0*.
C=CCn1c(SCC(=O)NC(=O)NCC(C)C)nnc1C1CCCCC1 was read as CYP2C19 act 0.4, sEH activator -4.3, CYP2C9 act 1, CYP2C19 inhib 55.1*, sEH inhibitor 5.7 and CYP2C9 inhib 3.6.
`CCOC(=O)C1=C(C)NC(=O)CC1c1cc2c(cc1Br)OCO2` (stereo unspecified) gave CYP2C19 act 0, CYP2C9 act 0.1, CYP2C19 inhib 98.8* and CYP2C9 inhib 89.8*.
O=C(c1ccco1)N1CCN(CC2CC3C=CC2C3)CC1 (stereo unspecified) was read as CYP2C19 act 0.9, sEH activator 7.4, CYP2C9 act 1.1, CYP2C19 inhib 10.4, sEH inhibitor -7.1 and CYP2C9 inhib -6.6.
`Cc1nnc(SCc2ccon2)n1-c1ccccc1` gave sEH activator 1.8 and sEH inhibitor -2.8.
For CC(C)N1C(=O)CCC1C(=O)NCCc1ccccc1 (stereo unspecified) the results were CYP2C19 act 0.9, CYP2C9 act 0.8, CYP2C19 inhib 6.9 and CYP2C9 inhib 18.0.
CC(=O)c1c(C)[nH]c(C(=O)Nc2c(C)n(C)n(-c3ccccc3)c2=O)c1C was read as CYP2C19 act 0.9, sEH activator 7.6, CYP2C9 act 1.1, CYP2C19 inhib 6.9, sEH inhibitor -6.9 and CYP2C9 inhib -10.1.
COc1ccc2nc(SCC(=O)N3CCN(c4ccccc4F)CC3)c(C#N)cc2c1 was read as sEH activator 17.4 and sEH inhibitor -15.7.
For Cc1ccc(CNC(=O)C2CCN(S(=O)(=O)c3c(C)noc3/C=C/c3ccco3)CC2)cc1 the results were CYP2C19 act 0.9, sEH activator -4.4, CYP2C9 act 0.4, CYP2C19 inhib 14.5, sEH inhibitor 7.7 and CYP2C9 inhib 57.2*.
`O=C1CC(Nc2ccc(N3CCOCC3)cc2)C(=O)N1CCc1ccccc1` (stereo unspecified) gave CYP2C19 act 0.8, sEH activator 8.7, CYP2C9 act 0.8, CYP2C19 inhib 24.8, sEH inhibitor -7.8 and CYP2C9 inhib 23.2.
CCOC(=O)c1cnn(-c2nc(-c3ccccc3F)cs2)c1C(F)(F)F was read as CYP2C19 act 0.8, sEH activator 8.0, CYP2C9 act 0.7, CYP2C19 inhib 15.9, sEH inhibitor -8.4 and CYP2C9 inhib 28.7.
For Cc1nnc(SCc2nnc(-c3ccccc3Br)o2)n1-c1ccccc1 the results were CYP2C19 act 0.2, sEH activator 4.5, CYP2C9 act 2*, CYP2C19 inhib 81.7*, sEH inhibitor -1.4 and CYP2C9 inhib -95.6.
Screening CCCOC(=S)NC(=O)c1sc2ccccc2c1Cl returned CYP2C19 act 0.9, sEH activator -13.0, CYP2C9 act 0.3, CYP2C19 inhib 9.9, sEH inhibitor 11.5 and CYP2C9 inhib 68.3*.
For COC(=O)c1cc(COc2ccc3oc(C)c(C(=O)OC)c3c2)c(C)o1 the results were CYP2C19 act 0.9, sEH activator -5.8, CYP2C9 act 0.6, CYP2C19 inhib 14.3, sEH inhibitor 5.7 and CYP2C9 inhib 40.0.
COc1ccccc1-c1coc2cc(O)cc(O)c2c1=O was read as CYP2C19 act 0.8, sEH activator -2.2, CYP2C9 act 1.8, CYP2C19 inhib 22.4, sEH inhibitor 0.9 and CYP2C9 inhib -78.4.
For CCC(C)NC(=O)CSc1nnc(-c2cc(-c3ccc(C)cc3)nc3ccccc23)n1N (stereo unspecified) the results were CYP2C19 act 0.9, sEH activator -4.2, CYP2C9 act 0.5, CYP2C19 inhib 14.1, sEH inhibitor 5.5 and CYP2C9 inhib 46.8.
Screening O=C(CCNS(=O)(=O)c1ccc(Cl)cc1)N1CCC2(O)CCCCC2C1 (stereo unspecified) returned CYP2C19 act 1.1, sEH activator -8.5, CYP2C9 act 0.8, CYP2C19 inhib -8.9, sEH inhibitor 8.7 and CYP2C9 inhib 15.9.
COc1ccc(Cl)cc1NC(=O)CSc1nnc(-c2ccncc2)n1CC1CCCO1 (stereo unspecified) was read as CYP2C19 act 0.4, sEH activator -1.4, CYP2C9 act 0.5, CYP2C19 inhib 59.8*, sEH inhibitor 1.6 and CYP2C9 inhib 49.4.
Screening Cc1cccc(NCc2nc3ccccc3n2Cc2ccccc2)c1 returned CYP2C19 act 0, sEH activator 19.8, CYP2C9 act 0, CYP2C19 inhib 95.8*, sEH inhibitor -19.2 and CYP2C9 inhib 96.0*.
`CC(=O)Nc1ccc(N2C(=O)CSC2c2ccc(F)cc2)cc1` (stereo unspecified) gave CYP2C19 act 1.2, CYP2C9 act 1, CYP2C19 inhib -17.4 and CYP2C9 inhib -3.9.
For CN(C)c1nc(OCCOC(=O)c2ccccc2)nc(N(C)C)n1 the results were CYP2C19 act 0, sEH activator -1.8, CYP2C9 act 0.3, CYP2C19 inhib 98.6*, sEH inhibitor 1.5 and CYP2C9 inhib 69.5*.
`COc1ccc(CCNC(=O)CN2CCN(c3cccc(C(F)(F)F)c3)CC2)cc1` gave CYP2C19 act 0.2, sEH activator -17.6, CYP2C9 act 0.2, CYP2C19 inhib 76.4*, sEH inhibitor 16.2 and CYP2C9 inhib 75.5*.
Screening CC(=O)NC1Sc2ccccc2N=C1c1ccccc1 (stereo unspecified) returned CYP2C19 act 0.6, sEH activator -10.4, CYP2C9 act 0.6, CYP2C19 inhib 40.5, sEH inhibitor 10.7 and CYP2C9 inhib 37.1.

Screening results from PubChem BioAssay.
